Holding throughout (test): NCI-60 one-dose screen, 48 h (100 = growth as untreated, 0 = no growth, -100 = all killed)
Conditions in all cases: 10 µM unless noted

For experiment [1], the system named is RPMI-8226 leukemia.
The test system of experiment [2] is OVCAR-8 ovarian.
Experiment [3] relates to OVCAR-5 ovarian.
Experiment [4] relates to OVCAR-4 ovarian.
For experiment [5], the system named is SK-OV-3 ovarian.
The test system of experiment [6] is IGROV1 ovarian.
Experiment [7] concerns OVCAR-3 ovarian.
The test system of experiment [8] is HS 578T breast.
For experiment [9], the system named is NCI/ADR-RES ovarian.

This is part of a sample that, as a whole, favours compounds with a hit. Of some 83,000 tested, about 20% had one in any assay.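 Single-dose data. Exposure time 48 hours. Values below 10 considered active.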 Unmarked numbers belong to inactive results. Active and inactive are the calls of the source.

Turning to `O=C1C(Cl)=C(Nc2ccc(O)cc2)C(=O)N1Cc1ccc(Cl)cc1`, the growth in experiment [1] is 26.1%; in experiment [2], 65%; in experiment [3], 85.3%; in experiment [4] it was 77.5%; in experiment [5], 88.1%; in experiment [6], 30.5%. In addition, the growth in experiment [7] was 40.8%; in [8], 78.6%; in [9], 81.3%.

Turning to `O=C1c2c(c3c4ccccc4[nH]c3c3ccc4ccccc4c23)C(=O)N1CCN1CCCCC1`, the growth in [1] was 9.02% (active); in [2], 25.6%; in [3], 74.8%; in experiment [4], 64.8%; in experiment [5], 53.7%; in experiment [7], 51.1%. For the same molecule, the growth was 90.2% in [8] and 40.9% in experiment [9].

As for `C=C(C)[C@@H]1CC[C@]2(C(=O)NCCNCCN)CC[C@]3(C)[C@H](CC[C@@H]4[C@@]5(C)C/C(=C/c6ccncc6)C(=O)C(C)(C)[C@@H]5CC[C@]43C)[C@@H]12`, the growth is 90.5% in experiment [1]; 101% in experiment [2]; 103% in experiment [3]; 89.9% in experiment [4]; 109% in experiment [5]; 87.6% in experiment [6]. In addition, the growth is 97.9% in experiment [7] and 86.7% in experiment [8].

`Brc1ccc2[nH]cc(-c3nonc3-c3c[nH]c4ccccc34)c2c1`: the growth in experiment [1] was 48.7%; in experiment [2], 47%; in [3], 48.9%; in experiment [4], 46.1%; in [5], 60.5%; in [6], 43.6%. Further, the growth was 45.4% in experiment [7], 52.8% in [8] and 42.6% in experiment [9].

For `O=C1NCCC12CCN(c1c(Cl)cncc1-c1ccc(O)cc1)CC2`, the growth in [1] is 85.5%; in experiment [2], 89.1%; in experiment [3], 83.6%; in experiment [4], 105%; in [5], 85.4%; in experiment [6], 69.2%. In addition, the growth in experiment [7] was 104%; in experiment [8], 101%; in [9] it was 91.8%.

Regarding `CCOC(=O)c1[nH]c(=O)c2c(C)nc(-c3ccccc3)cc2c1O`, the growth in experiment [1] is 93.8%; in [2] it was 109%; in experiment [3], 106%; in experiment [4], 117%; in [5], 108%; in experiment [6], 1.43% (active). The figures for the growth in experiment [7], in experiment [8] and in experiment [9] were 105%, 98.4% and 103%, respectively.

Regarding `Cn1ccc2c3c(ccc21)CC3=O`, the growth in experiment [2] was 107%; in experiment [3], 102%; in [4], 119%; in experiment [5], 113%; in experiment [7] it was 117%; in experiment [8] it was 121%. In addition, the growth in experiment [9] is 115%.

Consider `C=C(CNCCc1ccc(O)cc1)[C@@H]1CC[C@]2(CO)CC[C@]3(C)[C@H](CC[C@@H]4[C@@]5(C)CCC(NCCO)C(C)(C)[C@@H]5CC[C@]43C)[C@@H]12` (some centres undefined), for which the growth was -45.9% (active) in experiment [1]; -49.7% (active) in experiment [2]; 4.67% (active) in experiment [3]; -15.9% (active) in experiment [4]; 86.4% in experiment [5]; -37.1% (active) in experiment [6]. Besides, the growth is -41.7% (active) in [7], -61.1% (active) in [8] and 53.8% in [9].

Consider `O=C(CN1C(=O)CCC1=O)Nc1ncc(Cc2ccc(F)cc2)s1`, for which the growth in experiment [1] was 105%; in experiment [2] it was 107%; in experiment [3], 97.3%; in experiment [4], 101%; in experiment [5] it was 110%; in experiment [6], 101%. In addition, the growth in [8] was 101%; in experiment [9] it was 100%.

As to `COc1ccc2[nH]cc(C(c3cc(F)cc(F)c3)c3c[nH]c4ccc(OC)cc34)c2c1`, the growth in experiment [1] was 57.5%; in [2] it was 87.2%; in [4], 93.9%; in experiment [5] it was 94.8%; in experiment [6], -7.1% (active); in experiment [7], 89.9%. Moreover, the figures for the growth in experiment [8] and in experiment [9] were 67.2% and 72.9%, respectively.

For `Oc1c(Cl)cc(Cl)c2ccc(Cn3cc(-c4cc(C(F)(F)F)cc(C(F)(F)F)c4)nn3)nc12`, the growth in experiment [1] was 3.44% (active); in experiment [2], 53.6%; in [3], 95.6%; in [4], 48.6%; in [5] it was 115%; in experiment [6] it was 82.3%. Moreover, the growth in [7] was -4.28% (active); in [9], 97.8%.

For the molecule `O=C1/C(=C/c2ccc(F)cc2)COc2ccc(O)c(O)c21`, the growth in [2] was 6.23% (active); in experiment [3] it was 1.54% (active); in [4] it was 43%; in [5], 69.1%; in experiment [6] it was -21.8% (active); in experiment [7] it was -2.58% (active). The results for the growth in experiment [8] and in experiment [9] were 21.5% and 1.04% (active), respectively.

For the molecule `Cc1cc2c(O)c(-c3cc(Cl)ccc3Cl)c3sc(=O)oc3c2cc1C`, the growth in [1] was 38.3%; in experiment [2], 68.1%; in experiment [3] it was 106%; in experiment [4], 24.5%; in [5] it was 76.3%; in experiment [6], 76.5%. The growth was 29.8% in experiment [7] and 76.4% in experiment [8].

Turning to `C[C@H](NC(=O)[C@@H](C)N)[C@H](Oc1ccc2c(cnn2-c2ccc(F)cc2)c1)c1ccc2c(c1)OCCO2`, the growth was 20.7% in [1]; 57.8% in experiment [2]; 64.7% in [3]; 60.7% in experiment [4]; 49.2% in experiment [5]; 40.9% in [6]. In addition, the growth in [7] was 55.8%; in [9], 57.6%.

Regarding `C=C(C)[C@@H]1CC[C@]2(C)[C@H](CC=C3[C@@H]4[C@H](C)[C@@H](C)CC[C@]4(CO)CC[C@]32C)[C@@]1(C)CCCN`, the growth in experiment [1] was -33.7% (active); in [2], -48.5% (active); in experiment [4] it was 5.39% (active); in experiment [5] it was 14.1%; in [6], 30%; in [7], 20.1%. Besides, the growth in experiment [8] was 25.3%; in experiment [9] it was 14.1%.

Regarding `CC1=C(Nc2ccc(N3CCN(C)CC3)cc2)C(=O)c2cncnc2C1=O`, the growth was 41.8% in [1]; 2.2% (active) in experiment [2]; 71.7% in experiment [3]; -98.1% (active) in [4]; 111% in experiment [5]; 1.56% (active) in [6]. In addition, the growth is -34.8% (active) in experiment [7], 126% in experiment [8] and 18.1% in [9].

Consider `O=C1Nc2ccccc2/C1=C\c1nc(-c2ccccc2F)n2ccccc12`, for which the growth was 5.14% (active) in experiment [2]; 47.8% in experiment [3]; -34.4% (active) in experiment [4]; -0.955% (active) in experiment [5]; 2.99% (active) in experiment [6]; 6.22% (active) in [7]. The growth in experiment [8] was 12%; in [9], 9.77% (active).

Turning to `COc1ccc(/C=C2\COc3ccc(O)cc3C2=O)c(OC)c1OC`, the growth in experiment [1] was 8.76% (active); in experiment [2], 67%; in experiment [3], 95.8%; in experiment [4], 79.3%; in experiment [5], 112%; in experiment [6], 91.3%. Besides, the growth in experiment [7] is 57.2%; in [8], 78%; in experiment [9] it was 55.1%.

Regarding `Nc1c(C(=O)Nc2ccccc2Cl)sc2nc3c(cc12)C(O)CCC3` (centres undefined), the growth in experiment [1] was 25.2%; in [2], 32.3%; in experiment [3] it was 80.6%; in [4], 53.9%; in experiment [5] it was 42.9%; in experiment [6], 57.2%. Further, the values for the growth in experiment [7], in experiment [8] and in [9] were 15.5%, 58.5% and 18.8%, respectively.

The record behind these values is PubChem BioAssay (NCI).
